Experimental data from the supplement of paper PMC9948646.

These compounds were tested on gramicidin D channels in DC22:1PC lipid vesicles (bilayer-modifying potency) (assay: initial Tl+ fluorescence quench rate relative to no-drug control (NormRate, gramicidin monomer-dimer shift) (ratio (fold of control)); higher = stronger bilayer-modifying effect (equilibrium shifted toward conducting dimers), active = 1.5 or more). Details: 10 µM; lipid concentration 50 µM; temperature: 25 °C.
Experimental: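 Stopped-flow fluorescence quench assay: ANTS-loaded DC22:1PC large unilamellar vesicles doped with gramicidin D (1:2000), 50 µM lipid, equilibrated 10 min with 10 µM drug (0.1% DMSO), mixed with Tl+ quench buffer at 25°C. Initial quench rate (Tl+ influx) was fitted with a modified stretched exponential and normalised to the no-drug control rate (NormRate); duplicates from two independent LUV preparations (triplicates for 7 drugs).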

| Structure (SMILES) | initial Tl+ fluorescence quench rate |
| --- | --- |
| [H]/N=C(\N)c1ccc(OCCCCCOc2ccc(/C(N)=N\[H])cc2)cc1 | 1.02 (inactive) |
| Oc1c(I)cc(I)c2cccnc12 | 1.47 (inactive) |
| CC(C)(C)n1nc(-c2ccccc2)c2c(N)ncnc21 | 1.03 (inactive) |
| O=C(c1ccco1)N(CCCn1ccnc1)c1nc2c(Cl)cccc2s1 | 1.24 (inactive) |
| C[C@@H](Oc1cccc(Cl)c1)C(=O)Nc1ccc2oc(-c3ccncc3)nc2c1 | 1.72 (active) |
| CC(C)(C)n1nc(Cc2cccc3ccccc23)c2c(N)ncnc21 | 2.86 (active) |
| COc1ccc(-c2cnc3ccc(N4CCCC4)nn23)cc1OC | 2.31 (active) |
| Clc1ccc(CN2CCN(C3=NCCN3)CC2)cc1Cl | 1.2 (inactive) |
| CCOc1ccc2cc(-c3nn(CC4CCN(C)CC4)c4ncnc(N)c34)ccc2c1 | 1.16 (inactive) |
| COc1ccc(-c2cnc3ccc(NCc4ccc(S(N)(=O)=O)cc4)nn23)cn1 | 1.24 (inactive) |
| O=C(NC1CC1)c1ccc(CSCc2ccccc2Cl)o1 | 1.35 (inactive) |
| Cc1ccc(S(=O)(=O)Nc2ccc(CN3CCN(C(=O)c4cccc(C#N)c4)CC3)cc2)cc1 | 1.5 (active) |
| NCCC[C@](N)(C(=O)O)C(F)F | 1.07 (inactive) |
| OC[C@H]1O[C@@H](n2c3ccc(Cl)cc3c3c(-c4cc5ccccc5o4)ncnc32)[C@H](O)[C@H]1O | 3.52 (active) |
| Clc1ccc(-n2cc(COc3ccnc4ccccc34)nn2)cc1 | 1.13 (inactive) |
| CCN(CC)CCCCCCNc1cc(OC)cc2c(C)ccnc12 | 1.45 (inactive) |
| O=C(NCCc1ccn(-c2ccccc2)n1)C1CCCCC1 | 1.05 (inactive) |
| c1ccc2c(c1)CN(CC1CC1)CC1(CCN(Cc3c[nH]c4cnccc34)CC1)O2 | 1.06 (inactive) |
| Cc1cccc(NC(=O)c2cc(S(=O)(=O)N(C)c3ccc(F)cc3)ccc2Cl)n1 | 1.5 (active) |

| Structure (SMILES) | initial Tl+ fluorescence quench rate |
| --- | --- |
| Cc1ccc2c(c1C)NC(=O)[C@@]21NN=C(c2ccccc2)S1 | 1.38 (inactive) |
| CC[C@H](Sc1nc2ccccc2o1)C(=O)Nc1nnc(C)s1 | 1.3 (inactive) |
| CCCCCCCCCCCCCCCCOP(=O)([O-])OCC[N+](C)(C)C | 2.31 (active) |
| OCc1ccc(-c2cncc(Nc3cccc(Cl)c3)c2)cc1 | 2.64 (active) |
| O=C(C1CCCCC1)N1CC(=O)N2CCc3ccccc3[C@@H]2C1 | 1.04 (inactive) |
| CNC(=O)c1cc(S(=O)(=O)N2CCN(c3ccccn3)CC2)cs1 | 1.07 (inactive) |
| Cc1ccc(C(=O)Nc2ccc(S(=O)(=O)O)c3cc(S(=O)(=O)O)cc(S(=O)(=O)O)c23)cc1NC(=O)c1cccc(NC(=O)Nc2cccc(C(=O)Nc3cc(C(=O)Nc4ccc(S(=O)(=O)O)c5cc(S(=O)(=O)O)cc(S(=O)(=O)O)c45)ccc3C)c2)c1 | 2.56 (active) |
| CC[C@H](CO)NCCN[C@H](CC)CO | 1.02 (inactive) |
| CC(=O)Oc1ccccc1C(=O)Nc1ncc([N+](=O)[O-])s1 | 1.05 (inactive) |
| Cc1ncc(-c2ccnc(Nc3ccc(S(C)(=O)=O)cc3)n2)n1C(C)C | 1.03 (inactive) |
| CN1CCN(c2cc(-c3ccc(F)cc3)nc(-c3ccncc3)n2)CC1 | 1.18 (inactive) |
| Nc1nc(N)c2c3c(sc2n1)CN(Cc1ccccc1)CC3 | 1.04 (inactive) |
| [H]/N=C(\N)c1ccc(-n2cc(-c3cc(/C(N)=N/[H])ccc3OC)nn2)cc1 | 1.05 (inactive) |
| NS(=O)(=O)c1cccc(-c2ccc3ncc(N4CCOCC4)nc3c2)c1 | 1.41 (inactive) |
| CS(=O)(=O)c1ccccc1C(=O)N(Cc1ccccc1)c1ccccc1 | 1.09 (inactive) |
| Cc1ccc(Oc2ccc(NC(=O)CNc3ccccc3N3CCCC3=O)cc2)cc1 | 4.66 (active) |
| CC(=O)NC[C@@H]1CN(c2ccc(N3CCOCC3)c(F)c2)C(=O)O1 | 1.08 (inactive) |
| Nc1nccc2ccc(-c3ccc4nccn4c3)cc12 | 1.17 (inactive) |
